High-throughput results: PubChem BioAssay, National Center for Advancing Translational Sciences (NCATS)
Hits are enriched below; roughly 0.78% of the tested compounds scored in any of these assays.
BLM inh: qHTS Assay for Inhibitors of Bloom's syndrome helicase (BLM). 0.2% of 350,000 active. Potency, µM (titrated, usually from 56.1 µM), without a hit: at the top dose activity change, negative = inhibition, hits mostly inhibitors. AID 2528, 2010. recombinant BLM DNA unwinding, fluorescence dequenching. RecQ-like DNA helicase BLM (Homo sapiens), P54132;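 further: plate controls were vehicle for no effect and no enzyme for full effect; nearly all actives have a fitted effect of over 35% in size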
L3MBTL1 block: qHTS Assay for the Inhibitors of L3MBTL1 | Lethal(3)malignant brain tumor-like protein 1 (Homo sapiens), Q9Y468 | AlphaScreen L3MBTL1–H3K9me1 peptide binding | Potency, µM (titrated, usually from 57.1 µM), for the others: at the highest dose activity, negative = inhibition, actives largely listed as inhibitors | 0.66% of 230,000 active; further: nearly all actives have a fitted effect of over 60% in size
Target sequence (Q9Y468 whole entry, looked up): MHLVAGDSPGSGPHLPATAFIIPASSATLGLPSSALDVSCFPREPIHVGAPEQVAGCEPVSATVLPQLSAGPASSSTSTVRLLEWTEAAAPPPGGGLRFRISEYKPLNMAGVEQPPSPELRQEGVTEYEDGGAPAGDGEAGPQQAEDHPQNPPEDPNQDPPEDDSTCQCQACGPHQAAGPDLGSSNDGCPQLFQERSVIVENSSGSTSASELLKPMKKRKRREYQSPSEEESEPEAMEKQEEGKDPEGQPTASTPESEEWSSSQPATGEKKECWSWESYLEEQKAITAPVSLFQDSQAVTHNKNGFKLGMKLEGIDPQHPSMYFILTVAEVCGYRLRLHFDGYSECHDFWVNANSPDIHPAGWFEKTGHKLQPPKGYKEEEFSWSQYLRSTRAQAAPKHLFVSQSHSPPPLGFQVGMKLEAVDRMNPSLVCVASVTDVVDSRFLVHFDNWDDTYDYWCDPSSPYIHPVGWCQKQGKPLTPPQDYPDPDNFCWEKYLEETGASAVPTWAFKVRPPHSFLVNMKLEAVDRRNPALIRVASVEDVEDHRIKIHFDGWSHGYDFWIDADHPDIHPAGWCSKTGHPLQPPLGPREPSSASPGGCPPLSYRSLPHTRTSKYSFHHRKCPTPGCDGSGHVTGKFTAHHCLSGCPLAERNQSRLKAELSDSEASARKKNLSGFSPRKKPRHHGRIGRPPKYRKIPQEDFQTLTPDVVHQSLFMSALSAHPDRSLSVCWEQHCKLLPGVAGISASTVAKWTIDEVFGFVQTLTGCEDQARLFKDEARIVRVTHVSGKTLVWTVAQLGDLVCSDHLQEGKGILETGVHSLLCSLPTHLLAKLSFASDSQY
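Displacement of a biotinylated histone H3(1-15) peptide monomethylated at Lys9 (75 nM) from L3MBTL1 (50 nM) was measured by AlphaScreen after a 30 min room-temperature compound incubation; cefsulodin titration served as intraplate control.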
RECQ1 inh: qHTS Assay for Inhibitors of RecQ-Like Dna Helicase 1 (RECQ1) | AID 2549, 2010 | Potency, µM (series often up to 57.3 µM), for inactives: at the highest dose activity, negative = inhibition, most hits filed as inhibitors | RECQ1 DNA unwinding, red fluorescence kinetic read | 0.54% of 240,000 active | ATP-dependent DNA helicase Q1 (Homo sapiens), P46063;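 further: plate controls were vehicle for no effect and no enzyme for full effect; nearly all actives have a fitted effect of over 30% in size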
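50 nM RECQ1T1 preincubated 15 min with compound in Tris pH 8.0 buffer with MgCl2, DTT, Tween-20 and 2.5 ug/ml poly(dI-dC); started with 200 nM TAMRA/BHQ-2 forked duplex and 2 mM ATP. Unwinding read as fluorescence (525/598 nm), two reads 2 h apart.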
APE1 inh: qHTS Assay for Inhibitors of the Human Apurinic/apyrimidinic Endonuclease 1 (APE1) | DNA repair nuclease/redox regulator APEX1 (Homo sapiens), P27695 | recombinant APE1, TAMRA/BHQ-2 abasic DNA cleavage fluorescence | Potency, µM (highest dose often 65.8 µM), inactives show at the top dose activity change, negative = inhibition, usual class: inhibitors | 0.35% of 350,000 active;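 further: plate controls were vehicle for no effect and reference inhibitor for full effect; nearly all actives have a fitted effect of over 55% in size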
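Quantitative HTS: incision of a TAMRA/BHQ-2 double-stranded substrate bearing a tetrahydrofuran abasic site by 0.75 nM APE1 raises fluorescence. Substrate 50 nM final, added after 15 min compound preincubation at room temperature; progress as third-minus-first kinetic read difference.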
The depositor's hits bear a star; i = inactive; ? = inconclusive; . = no result given; ! = not confirmed by another sample; [ ] = dose if it differs, or a comment. The call rests on the fitted dose curve; in most records, active means well fitted curve in the direction sought with a large enough effect; inconclusive means small, poorly fitted or top-dose-only effect, or another doubt; inactive means no such curve, though single readings can be large; an effect the other way counts as inactive or inconclusive. Unless noted, on the % scale 0 is the no-effect control and ±100 the full control effect; potency means the concentration at half of the fitted maximal effect.

SMILES	BLM inh	L3MBTL1 block	RECQ1 inh	APE1 inh
FC(F)(F)c1ccccc1-c1nc(N2CCNCC2)c2ccccc2n1	-10.0%	.	-5.7%	2.7%
O=C(Nc1cccc(C(F)(F)F)c1)Oc1ccc(Cl)c2cccnc12	-7.5%	25.1µM*	i	2.6%
CC(=C/C(=O)O)/C=C/c1ccc(Cl)o1	85.3%	10µM*	-2.7%	-3.0%
CNC(=S)N/N=C/c1cc(Br)cc(Br)c1O	3.2%	2µM*	-8.3%	-13.7%
N#C/C(=C/c1ccc(N2CCCCCC2)o1)c1cccc(F)c1	?	.	22.4%	13.5%
C=CC(C)(C)c1[nH]c2ccccc2c1C1=C(O)C(=O)C(c2c[nH]c3c(CC=C(C)C)cccc23)=C(O)C1=O	6.31µM*	.	10µM*	20µM*
Cc1cc(NC(=O)CSc2nc3c([nH]c4ccccc43)c(=O)n2-c2cccc(Cl)c2)no1	-2.1%	.	.	.
O=C(/C=C/c1ccccc1)/C=C/c1ccccc1	-12.9%	-0.1%	14.1µM*	10.3%
N[C@@H]1CCN(O)C1=O	-11.2%	.	-2.1%	3.55µM*!
Cc1c(C)c2cc(Cl)c(O)c(CN(C)C)c2oc1=O	0.0%	3.3%	-0.5%	-4.4%
COc1ccc(NC(=O)c2cc3c(C)nn(-c4ccccc4)c3s2)c(OC)c1	-2.4%	.	.	.
CC1(C)CC(=O)c2c(oc3cc(O)c(O)cc23)C1	-10.6%	.	20µM*!	?
C#C[C@@]1(O)CC[C@@H]2[C@H]3CCC4=C/C(=N\O)CC[C@H]4[C@@H]3CC[C@]21CC	-1.6%	.	.	.
Cc1cccc(NC(=O)CC(=O)Nc2cccc(C)c2)c1	-0.9%	.	.	-8.3%
Cc1ccc(NC(=O)C2CCCN2S(=O)(=O)c2cccc3nsnc23)cc1Cl (configuration not stated)	-6.8%	.	.	.
Cc1cc(O)c2c(c1O)C(=O)C(O)=C(O)C2=O	-27.9%	.	10µM*	6.31µM*
CCN(Cc1ccccc1)C(=O)Cn1c(=O)n(-c2ccccc2)c(=O)c2c1c1cc(C)ccc1n2C	-8.5%	.	.	.
CC1=C(C#N)C(=O)N(C2CCS(=O)(=O)C2)C(=O)/C1=C\c1ccc(C)o1 (configuration not stated)	?	14.1µM*	22.4µM*	17.8µM*
COc1c(O)c(O)cc2c1oc1c3cc(C)ccc3oc(=O)c21	?	.	8.91µM*	?
COc1ccccc1-n1c2nc3ccccc3nc2c2c(=O)n(-c3cc(C)cc(C)c3)cnc21	-12.7%	-1.0%	-3.7%	4.3%
COC(=O)C1=C(C)N(c2cc(C)cc(C)c2)/C(=C/c2ccco2)C1=O	-11.3%	12.6µM*	-14.9%	?
COc1ccc(C(=O)Nc2ccnn2C2CCN(Cc3ccc4nonc4c3)CC2)cc1	-7.6%	.	.	5.32µM*
Cc1ccc(/C=C(/NC(=O)c2ccccc2)C(=O)NC(Cc2c[nH]c3ccccc23)C(=O)O)cc1 (configuration not stated)	-8.8%	.	.	27.4%
COC(=O)c1ccc(COc2ccc(/C=N/Nc3cccc(C(=O)O)c3)cc2)cc1	0.0%	25.1µM*	i	?
Oc1ccc(/C=N/N=C/c2ccc(O)c(O)c2)cc1O	?	8.91µM*	.	?
SMILES	BLM inh	L3MBTL1 block	RECQ1 inh	APE1 inh
CC1=NN(c2cccc(C(=O)O)c2)C(=O)/C1=C\C=C\c1ccco1	18.2%	3.16µM*	-0.5%	1.9%
Cc1c(C(=O)O)c(O)cc2c1C(=O)c1c(O)c([C@@H]3O[C@H](CO)[C@@H](O)[C@H](O)[C@H]3O)c(O)c(O)c1C2=O	.	10µM*	.	14.1µM*!
CC(C)(C)N1C(=O)[C@H]2[C@H]3[C@H](O)[C@H](O)C/C(=N/NC(=O)OCc4ccccc4)[C@@H]3CC[C@@H]2C1=O	-0.2%[12.4 µM]	.	-4.2%[11.5 µM]	?
COC(=O)c1ccccc1-c1ccc(/C=c2\sc3nc4cc(Br)cnc4n3c2=O)o1	.	.	.	-8.1%
COc1ccccc1C(=O)Nc1nnc(SCc2cc(=O)c3ccccc3[nH]2)s1	-13.8%	.	.	.
COc1ccc(N2CCN(C(=O)c3cc4c(=O)n(Cc5cccs5)ccc4nc3C)CC2)cc1	-8.9%	.	.	.
CCCNc1nc(C#N)nc(Nc2ccccc2)n1	-11.0%	.	-7.5%	-1.3%
COc1ccc(O)c(C(=O)c2cc(SCC(=O)O)c3nc4sc5c(c4c(=O)n3c2)CCCC5)c1	22.4µM*	.	i	?
COc1ccc(NC(=O)c2c(NCc3ccc(C)o3)sc3c2CCCCC3)c(OC)c1	-8.6%	.	.	.
O=C(Nc1ccc(C(=O)Nc2ccc(C(=O)Nc3ccc(S(=O)(=O)O)c4cc(S(=O)(=O)O)cc(S(=O)(=O)O)c34)cc2)cc1)Nc1ccc(C(=O)Nc2ccc(C(=O)Nc3ccc(S(=O)(=O)O)c4cc(S(=O)(=O)O)cc(S(=O)(=O)O)c34)cc2)cc1	68.5%	.	6.31µM*	7.94µM*
COc1ccc(-c2nnc(SCC(=O)Oc3c(C)cccc3C)o2)cc1OC	-2.0%	.	.	.
COc1ccc(Sc2nc(-c3ccccn3)ncc2OC)cc1	3.5%	3.55µM*	1.4%	13.1%
COc1ccc(S(=O)(=O)N(CC(=O)NCCSc2ccccc2)c2ccc(C)cc2)cc1	-8.0%	.	.	.
O=C1c2ccccc2NC(c2cccc(F)c2)N1Cc1ccco1 (configuration not stated)	?	4.47µM*	-19.3%	7.94µM*
O=C(COc1ccc(F)cc1)NCc1ccc2c(c1)CCN2C(=O)c1ccc(F)cc1	-1.9%	.	.	.
C/C(N)=C(/C#N)C(=O)CN1C(=O)NC(Cc2c[nH]c3ccccc23)C1=O (configuration not stated)	-17.5%	.	.	15µM*
CCc1cc(=O)oc2cc(C)c(CN3CCCC(C)C3)c(O)c12 (configuration not stated)	?	11.2µM*	7.08µM*	14.1µM*
O=C1C(=O)c2ccc(-c3ccccc3)cc2-c2ccccc21	8.91µM*	?	-7.3%	1.3%
CSc1nc2ccc3nc(NC(=O)C4COc5ccccc5O4)sc3c2s1 (configuration not stated)	-5.4%	-1.8%	i	?
COC(=O)[C@H]1C2CC3c4[nH]c5ccccc5c4CCN3CC2CC[C@@H]1O (some centres not stated)	.	.	22.1%	6.0%
CSc1ccc(/C=N/Nc2cccc(C(=O)O)c2)cc1	147.1%	5.01µM*	31.6µM*	2.24µM*
CN(C)c1ccc(NC(=O)CC(NCc2ccccn2)C(=O)O)cc1 (configuration not stated)	1.0%	12.6µM*	i	-1.8%
NC(=O)c1ccc(N=C2C(=O)Nc3ccc([N+](=O)[O-])cc32)cc1	31.6µM*	?	i	-2.7%
C=CCNc1oc(-c2ccc(F)cc2)nc1C#N	.	.	.	49.1%
N.N.O=C(O)C1(C(=O)O)CCC1.[Pt]	-0.1%	.	-28.5%	6.31µM*
Cc1ccc2c(c1)C1CC(C)(O2)N(c2cccc(C(=O)NC3CCN(Cc4ccccc4)CC3)c2)C(=O)N1 (configuration not stated)	1.5%	.	.	23.8µM*
COC(=O)c1cc(C)nc2c1C(=O)C(=O)C=C2N1CCOCC1	8.91µM*	.	.	-8.4%
